From PubChem BioAssay
Only some compounds are listed: those with a hit (about 5.3% of all), similar ones and a draw of the others.
Tau fluor cs – Counterscreen qHTS for Inhibitors of Tau Fibril Formation, Fluorescence Polarization; Potency, µM (titrated, usually from 57.7 µM), for the others: at the highest dose activity change, negative = decrease; tau K18 P301L Alexa594 fluorescence, heparin fibrillization; actives 0.93% (n = 280,000); note: potency is the fitted concentration of half-maximal effect; nearly all actives have a fitted effect of over 55% in size
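Human K18 P301L tau (15 uM unlabeled plus 0.24 uM Alexa 594-labeled, final) in 100 mM sodium acetate pH 7 was mixed with compound and 20 uM heparin and incubated 6 hr at 37 C.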
JMJD2E inh – qHTS Assay for Inhibitors of Human Jumonji Domain Containing 2E (JMJD2E) | JMJD2E catalytic domain, FDH-coupled NADH fluorescence (FDH is formaldehyde dehydrogenase) | Potency, µM (top dose mostly 57.1 µM), without a hit: at the highest dose activity change, negative = inhibition, usual class: inhibitors | Lysine-specific demethylase 4E (Homo sapiens), B2RXH2 | actives 1.6% (n = 230,000) | AID 2147, 2009; active = well fitted inhibition curve with a large enough effect, not every such curve was filed as active; inconclusive = small, poorly fitted or top-dose-only effect, or another doubt; inactive = no such curve, though single readings can be large or run the other way;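 note: potency is the fitted concentration of half-maximal effect; 0% = wells with enzyme and -100% = buffer wells without enzyme; nearly all actives have a fitted effect of over 50% in size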
Target sequence (B2RXH2 1-337 limits assumed): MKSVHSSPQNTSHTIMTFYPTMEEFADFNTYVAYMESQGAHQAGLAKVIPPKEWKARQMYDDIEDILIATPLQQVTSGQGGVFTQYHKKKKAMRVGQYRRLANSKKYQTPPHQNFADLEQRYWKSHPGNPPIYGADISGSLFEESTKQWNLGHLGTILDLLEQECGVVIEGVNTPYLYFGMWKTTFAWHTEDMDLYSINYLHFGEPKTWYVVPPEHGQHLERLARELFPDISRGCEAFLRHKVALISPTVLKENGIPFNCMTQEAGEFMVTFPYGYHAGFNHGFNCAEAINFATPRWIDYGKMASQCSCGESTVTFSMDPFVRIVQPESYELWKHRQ
Sfp PPTase inh – qHTS Assay for Inhibitors of Bacillus subtilis Sfp phosphopantetheinyl transferase (PPTase); 4'-phosphopantetheinyl transferase ffp (Bacillus subtilis), Q9F4F7; Biochemical Sfp PPTase activity, qHTS; Potency, µM, inactives show largest response in the series, negative = inhibition, hits mostly inhibitors; actives 3.5% (n = 310,000);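 note: the enzyme is Sfp with the accession as filed and its product quenches rhodamine fluorescence; potency is the fitted concentration of half-maximal effect; 0% = enzyme reaction without inhibitor and -100% = no enzyme wells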
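Reaction rates are the 30-min fluorescence difference (ex 525, em 598 nm) in wells containing 15 nM Sfp, 5 uM rhodamine-CoA and 12.5 uM BHQ-2-YbbR at pH 7.6 with 10 mM MgCl2.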
Tau fibril FP – qHTS for Inhibitors of Tau Fibril Formation, Fluorescence Polarization. Microtubule-associated protein tau (Homo sapiens), P10636. K18 P301L tau heparin fibrillization, Alexa594 FP, 6 h. Potency, µM (titrated, usually from 57.7 µM), for the others: top-dose activity, negative = inhibition, hits mostly inhibitors. actives 0.39% (n = 280,000). AID 1468, 2008; note: potency is the fitted concentration of half-maximal effect; nearly all actives have a fitted effect of over 55% in size
Target sequence (P10636 561-689 P618L limits assumed): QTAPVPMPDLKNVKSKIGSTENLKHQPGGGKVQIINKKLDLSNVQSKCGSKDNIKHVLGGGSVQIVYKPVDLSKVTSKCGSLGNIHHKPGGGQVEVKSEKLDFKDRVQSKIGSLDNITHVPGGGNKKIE
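Heparin (20 uM) drove fibril formation of recombinant tau K18 P301L, 15 uM unlabeled with 0.24 uM Alexa 594 label, for 6 hr at 37 C in 100 mM sodium acetate pH 7. Fluorescence polarization (555/632 nm) read 1 hr after 30 uM ThT.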
Coupling enz – qHTS Assay for Inhibitors of Fructose-1,6-bisphosphate Aldolase from Giardia Lamblia: Coupling assay counterscreen; coupling enzyme system counterscreen, AmpLite Red fluorescence; activity change, negative = inhibition, % at 58.2 µM, hits read low; actives 0.67% (n = 290,000); in the data active = activity change below about -30%
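Counterscreen lacking aldolase: glyceraldehyde-3-phosphate coupling-enzyme reagent preincubated 10 min at RT with compound (at 57.5 uM final), then substrate/coupling system with AmpLite Red added; fluorescence read at 525/598 nm after 20 min RT.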
Tau fibril ThT – qHTS for Inhibitors of Tau Fibril Formation, Thioflavin T Binding | Microtubule-associated protein tau (Homo sapiens), P10636 | recombinant tau K18 P301L, heparin-induced fibrillization, ThT fluorescence | Potency, µM (highest dose often 57.4 µM), for the others: at the top dose activity, negative = inhibition, actives largely listed as inhibitors | actives 2.1% (n = 270,000); note: potency is the fitted concentration of half-maximal effect; nearly all actives have a fitted effect of over 55% in size
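Fibril formation assay: tau K18 P301L at 15 uM with trace Alexa 594 label, heparin inducer 20 uM, pH 7 sodium acetate buffer, 37 C for 6 hr; endpoint ThT signal.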
An asterisk follows results filed as active; u = inconclusive; x = no result given; [ ] = remark or other dose. Unless noted, calls come from the whole dose curve; as a rule, active = well fitted curve in the direction sought with a large enough effect; inconclusive = small, poorly fitted or top-dose-only effect, or another doubt; inactive = no such curve, though single readings can be large; an effect the other way counts as inactive or inconclusive. Unless noted, % is set by controls: 0 for no effect and ±100 for the full control effect.

SMILES	Tau fluor cs	JMJD2E inh	Sfp PPTase inh	Tau fibril FP	Coupling enz	Tau fibril ThT
CC1(C)OCC(CSC2=C(SCC3COC(C)(C)O3)C(=O)c3ncccc3C2=O)O1 (centres undefined)	u	1µM*	1.26µM*	1.78µM*	-87.1*	1µM*
O=[N+]([O-])c1cc2oc3c(c2c(C=NCc2ccncc2)c1O)CCCC3	u	28.2µM*	u	u	-32.1*	10µM*
COC(=O)c1cc(OC)c(OC)cc1NC(=O)c1ccc2c(c1)CCN2S(=O)(=O)c1ccccc1	-6.2%	x	x	2.9%	x	-1.2%
Cc1nc(NC(=O)c2ccccc2)sc1-c1csc(NCCc2ccccc2)n1	15.8µM*[quencher]	-11.3%	18.9%	u	0.1	15.8µM*
NS(=O)(=O)c1ccc(N=Nc2c(O)ccc3ccccc23)cc1	-26.2%	-0.4%	13.4%	0.4%	-7.3	1.12µM*
COC(=O)c1c(NC(=O)Cc2ccccc2)sc2c1CC(C)(C)NC2(C)C	x	x	28.2µM*	x	0.5	x
COc1ccc(NC(=O)CSc2ccc(-c3ccco3)nn2)cc1OC	x	x	44.7µM*	x	x	x
O=C(NCC1CCCO1)c1nn2c(C(F)(F)F)cc(-c3ccc(Br)o3)nc2c1Br (centres undefined)	x	x	50.1µM*	x	0.5	x
COc1ccc2[nH]cc(CCNc3nc(-c4ccc(C(=O)N(C)C)cc4)nc4ccccc34)c2c1	15.8µM*[quencher]	u	-20.8%	3.0%	-5.4	u
CCCC(=O)Nc1ccc(C(=O)N/N=C/c2ccc([N+](=O)[O-])o2)cc1	-21.2%	-4.2%	-26.3%	-4.6%	-2.4	8.91µM*
O=C(CNC(=O)c1ccccc1Br)N/N=C/c1cc(Br)ccc1O	u	u	18.0%	-7.5%	-0.1	u
CN/N=C(\Cc1nc2ccccc2[nH]1)c1ccc([N+](=O)[O-])cc1	u	u	22.4µM*	6.3%	-4.1	12.6µM*
CCOc1ccc(-c2ccc(/C=C3/C(=N)N4C=CSC4=NC3=O)o2)c([N+](=O)[O-])c1	-22.7%	-9.9%	-27.7%	-7.7%	-4.3	u
OC1c2ccccc2N=C2CCCN21 (centres undefined)	x	x	19.6%	x	-0.1	x
S=C(c1c[nH]c2ccccc12)N1CCOCC1	-1.5%	-27.2%	22.4µM*	-4.5%	11.0	-2.5%
COc1ccc(Nc2nc(Nc3ccc(OC)cc3)nc(SC3=NCCS3)n2)cc1	14.1µM*[quencher]	-7.6%	11.2%	13.6%	-2.9	u
C=CCS/C(N)=N\N=C\c1cc(Br)cc([N+](=O)[O-])c1O	u	-2.4%	11.0%	6.8%	-0.3	12.6µM*
Cc1nnc(N2CCN(c3ccc(Cl)cc3)CC2)c2c1nnn2Cc1ccc(F)cc1	-12.4%	x	x	7.3%	x	-17.8%
CC(=O)CSc1nc2c(c(=O)[nH]c(=O)n2C)n1Cc1cccc(Br)c1	x	x	44.7µM*	x	-1.2	x
CCOC(=O)c1c(NC(=O)CSc2cn(CCNC(=O)c3c(F)cccc3F)c3ccccc23)sc2c1CCCC2	u	x	x	-16.6%	x	-13.4%
CNC(=O)C1CCC(Cn2c(=O)[nH]c3ccsc3c2=O)CC1 (centres undefined)	-4.1%	x	x	-0.7%	x	-12.4%
Cn1c(N)c(C(=O)COC(=O)c2cc(C(F)(F)F)nc3ccccc23)c(=O)n(Cc2ccccc2)c1=O	u	u	20.7%	u	0.5	u
Cc1ccc(-c2cc(C(=O)Nc3cccnc3)c3ccccc3n2)o1	-3.1%	u	u	-4.4%	-1.0	u
